Parameters in all cases: scale not given: direction of the effect not stated beside the values
Assay [1] addresses Protein translocase subunit SecA (Escherichia coli (strain K12)) (UniProt P10408). The assay is described as follows: Assay to Identify E. coli SecA ATPase Inhibitors. The assay is classed as functional. The settings on record: 30 µM.
In assay [2] the target is T1, Ubiquitin-activating enzyme e1, putative (Leishmania donovani (strain BPK282A1)) (UniProt E9BSI1).
T1 sequence (whole entry): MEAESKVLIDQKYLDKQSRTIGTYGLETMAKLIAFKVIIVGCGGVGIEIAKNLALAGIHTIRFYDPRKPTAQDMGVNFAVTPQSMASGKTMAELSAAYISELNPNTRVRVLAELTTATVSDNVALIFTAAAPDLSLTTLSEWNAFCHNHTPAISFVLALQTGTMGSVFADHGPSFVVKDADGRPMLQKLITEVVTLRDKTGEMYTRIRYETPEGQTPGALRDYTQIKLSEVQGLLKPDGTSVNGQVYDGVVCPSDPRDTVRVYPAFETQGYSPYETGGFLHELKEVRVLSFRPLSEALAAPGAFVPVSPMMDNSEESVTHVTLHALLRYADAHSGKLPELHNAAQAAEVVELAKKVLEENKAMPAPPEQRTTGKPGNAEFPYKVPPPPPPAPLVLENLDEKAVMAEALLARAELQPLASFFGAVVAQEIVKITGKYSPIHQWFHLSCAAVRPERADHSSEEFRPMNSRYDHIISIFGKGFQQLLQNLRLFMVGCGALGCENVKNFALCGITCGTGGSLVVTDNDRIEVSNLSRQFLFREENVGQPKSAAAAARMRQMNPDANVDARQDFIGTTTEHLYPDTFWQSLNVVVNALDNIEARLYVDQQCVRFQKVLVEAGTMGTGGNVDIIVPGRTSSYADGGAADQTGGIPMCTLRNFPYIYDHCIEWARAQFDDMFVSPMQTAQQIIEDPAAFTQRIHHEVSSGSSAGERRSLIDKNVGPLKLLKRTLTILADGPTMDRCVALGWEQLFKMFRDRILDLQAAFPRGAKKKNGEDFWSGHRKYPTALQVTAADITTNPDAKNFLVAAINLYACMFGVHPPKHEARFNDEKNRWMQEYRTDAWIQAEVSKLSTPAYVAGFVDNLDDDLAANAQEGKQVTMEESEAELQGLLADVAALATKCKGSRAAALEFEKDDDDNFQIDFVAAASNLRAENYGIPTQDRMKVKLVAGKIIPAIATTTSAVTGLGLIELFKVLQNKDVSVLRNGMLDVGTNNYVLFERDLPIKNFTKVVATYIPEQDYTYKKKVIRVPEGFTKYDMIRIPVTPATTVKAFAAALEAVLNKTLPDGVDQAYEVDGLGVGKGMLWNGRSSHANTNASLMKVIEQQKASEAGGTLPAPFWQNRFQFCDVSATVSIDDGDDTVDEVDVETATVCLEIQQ
As to the kind of experiment: Leishmania donovani Ubiquitin Activating Enzyme (LdE1). The settings on record: 30 µM. The assay is classed as functional.

Assay [3] concerns the target AMP-activated protein kinase, AMPK (Homo sapiens) (UniProt P54646+O43741+P54619+Q9UGJ0+Q9Y478+Q13131+Q9UGI9). As to the kind of experiment: AMP-dependent Kinase enzyme assay. An in vitro enzyme assay that detects ADP turnover that is directly proportional to AMPK activity. This uses naive AMPK that is activated during the assay with MK-8722. The assay is classed as functional. The settings on record: 30 µM.

Assay [4] has as its target Sialic acid-binding Ig-like lectin 9 (Homo sapiens) (UniProt Q9Y336). The assay is described as follows: Hs-Siglec9 ALPHAscreen SOP 20170721. To be noted: 10 µM. In general terms: Bead proximity is the source of the signal in Alpha formats.
Another assay deals with Trypanosoma cruzi. As to the kind of experiment: Trypanosoma cruzi phosphomannomutase and mannose-1-phosphate guanylyltransferase assay. The assay is classed as functional. To be noted: 10 µM.
In assay [5] the target is T2, Arginase-2, mitochondrial (Homo sapiens) (UniProt P78540).
T2 sequence (whole entry): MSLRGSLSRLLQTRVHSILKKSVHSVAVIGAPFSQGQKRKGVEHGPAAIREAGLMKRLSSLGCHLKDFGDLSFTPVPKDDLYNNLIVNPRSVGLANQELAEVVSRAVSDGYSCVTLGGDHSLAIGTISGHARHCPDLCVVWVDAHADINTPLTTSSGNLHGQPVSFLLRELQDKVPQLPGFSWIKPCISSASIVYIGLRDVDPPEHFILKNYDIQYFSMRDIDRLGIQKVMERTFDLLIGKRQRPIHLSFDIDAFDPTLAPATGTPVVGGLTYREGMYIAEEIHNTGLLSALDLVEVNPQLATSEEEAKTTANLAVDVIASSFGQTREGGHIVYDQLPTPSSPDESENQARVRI
As to the kind of experiment: in vitro enzyme assay to detect the production of urea directly proportional to the activity of Arginase II. Note: in the data most compounds retested in dose-response had high values. The assay is classed as functional. The settings on record: 33.3 µM.

For assay [6], the target named is T3, Proteasome subunit beta (Trypanosoma cruzi) (UniProt O96673).
T3 sequence (whole entry): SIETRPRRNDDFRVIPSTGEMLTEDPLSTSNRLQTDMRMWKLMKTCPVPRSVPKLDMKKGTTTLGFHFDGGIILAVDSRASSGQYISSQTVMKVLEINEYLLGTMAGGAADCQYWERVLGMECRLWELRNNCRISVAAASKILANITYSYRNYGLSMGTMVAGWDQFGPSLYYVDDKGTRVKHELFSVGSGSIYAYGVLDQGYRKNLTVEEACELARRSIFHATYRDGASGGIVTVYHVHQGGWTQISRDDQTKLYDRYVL
As to the kind of experiment: Trypanosoma cruzi proteasome chymotrypsin-like activity (TcProtChymo) assay. Note: in the data most compounds retested in dose-response had high values. The assay is classed as functional. The settings on record: 9.37 µM.

The species named for the next assay is Homo sapiens. As to the kind of experiment: To identify inhibition of the IFN signalling (Jak-Stat) pathway via expression of an eGFP reporter gene under the control of an IFN-stimulated response element (ISRE) containing MxA promoter. The assay is classed as functional. To be noted: 30 µM. (A reporter such as luciferase makes a cellular process visible.)
Assay [7] has as its target T4, Tyrosyl-tRNA synthetase, putative (Trypanosoma cruzi (strain CL Brener)) (UniProt Q4DSP6).
T4 sequence (whole entry): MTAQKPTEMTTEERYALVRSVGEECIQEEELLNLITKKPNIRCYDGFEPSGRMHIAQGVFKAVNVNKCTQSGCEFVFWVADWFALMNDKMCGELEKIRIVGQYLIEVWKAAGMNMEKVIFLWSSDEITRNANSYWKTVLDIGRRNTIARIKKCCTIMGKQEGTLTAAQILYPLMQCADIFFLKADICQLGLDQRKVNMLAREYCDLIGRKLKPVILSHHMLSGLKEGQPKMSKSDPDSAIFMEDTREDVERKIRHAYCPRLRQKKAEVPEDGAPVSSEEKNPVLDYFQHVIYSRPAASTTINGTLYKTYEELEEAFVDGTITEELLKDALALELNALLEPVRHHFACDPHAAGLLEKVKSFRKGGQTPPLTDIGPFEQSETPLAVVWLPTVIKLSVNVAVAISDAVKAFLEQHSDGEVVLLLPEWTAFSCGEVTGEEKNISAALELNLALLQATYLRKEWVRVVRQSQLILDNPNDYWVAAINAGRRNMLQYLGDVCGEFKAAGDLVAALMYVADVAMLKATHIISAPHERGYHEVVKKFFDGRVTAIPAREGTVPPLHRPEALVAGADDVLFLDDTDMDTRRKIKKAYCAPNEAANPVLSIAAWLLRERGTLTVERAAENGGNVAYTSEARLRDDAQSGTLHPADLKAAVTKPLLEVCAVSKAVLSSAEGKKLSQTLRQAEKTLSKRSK
As to the kind of experiment: Trypanosoma cruzi tyrosyl tRNA synthetase (TcYRS) _High Tyrosine SOP. Note: in the data most compounds retested in dose-response had high values. The assay is classed as functional. The settings on record: 30 µM.

Assay [8] concerns the target T4, Tyrosyl-tRNA synthetase, putative (Trypanosoma cruzi (strain CL Brener)). The assay is described as follows: Trypanosoma cruzi tyrosyl tRNA synthetase (TcYRS) SOP. The assay is classed as functional. To be noted: 30 µM.
Assay [9] concerns the target Chromo domain-containing protein 1 (Saccharomyces cerevisiae (strain ATCC 204508 / S288c) (Baker's yeast)) (UniProt P32657). As to the kind of experiment: ScCHD-1 Enzyme Inhibition Assay. Note: in the data most compounds retested in dose-response had high values. The assay is classed as functional. The settings on record: 30 µM.

For some assays here: Entries with a potency or affinity are not part of this list.

Chromo domain-containing protein 1 (Saccharomyces cerevisiae (strain ATCC 204508 / S288c) (Baker's yeast)), sequence (P32657 whole entry, the tested form may be a part): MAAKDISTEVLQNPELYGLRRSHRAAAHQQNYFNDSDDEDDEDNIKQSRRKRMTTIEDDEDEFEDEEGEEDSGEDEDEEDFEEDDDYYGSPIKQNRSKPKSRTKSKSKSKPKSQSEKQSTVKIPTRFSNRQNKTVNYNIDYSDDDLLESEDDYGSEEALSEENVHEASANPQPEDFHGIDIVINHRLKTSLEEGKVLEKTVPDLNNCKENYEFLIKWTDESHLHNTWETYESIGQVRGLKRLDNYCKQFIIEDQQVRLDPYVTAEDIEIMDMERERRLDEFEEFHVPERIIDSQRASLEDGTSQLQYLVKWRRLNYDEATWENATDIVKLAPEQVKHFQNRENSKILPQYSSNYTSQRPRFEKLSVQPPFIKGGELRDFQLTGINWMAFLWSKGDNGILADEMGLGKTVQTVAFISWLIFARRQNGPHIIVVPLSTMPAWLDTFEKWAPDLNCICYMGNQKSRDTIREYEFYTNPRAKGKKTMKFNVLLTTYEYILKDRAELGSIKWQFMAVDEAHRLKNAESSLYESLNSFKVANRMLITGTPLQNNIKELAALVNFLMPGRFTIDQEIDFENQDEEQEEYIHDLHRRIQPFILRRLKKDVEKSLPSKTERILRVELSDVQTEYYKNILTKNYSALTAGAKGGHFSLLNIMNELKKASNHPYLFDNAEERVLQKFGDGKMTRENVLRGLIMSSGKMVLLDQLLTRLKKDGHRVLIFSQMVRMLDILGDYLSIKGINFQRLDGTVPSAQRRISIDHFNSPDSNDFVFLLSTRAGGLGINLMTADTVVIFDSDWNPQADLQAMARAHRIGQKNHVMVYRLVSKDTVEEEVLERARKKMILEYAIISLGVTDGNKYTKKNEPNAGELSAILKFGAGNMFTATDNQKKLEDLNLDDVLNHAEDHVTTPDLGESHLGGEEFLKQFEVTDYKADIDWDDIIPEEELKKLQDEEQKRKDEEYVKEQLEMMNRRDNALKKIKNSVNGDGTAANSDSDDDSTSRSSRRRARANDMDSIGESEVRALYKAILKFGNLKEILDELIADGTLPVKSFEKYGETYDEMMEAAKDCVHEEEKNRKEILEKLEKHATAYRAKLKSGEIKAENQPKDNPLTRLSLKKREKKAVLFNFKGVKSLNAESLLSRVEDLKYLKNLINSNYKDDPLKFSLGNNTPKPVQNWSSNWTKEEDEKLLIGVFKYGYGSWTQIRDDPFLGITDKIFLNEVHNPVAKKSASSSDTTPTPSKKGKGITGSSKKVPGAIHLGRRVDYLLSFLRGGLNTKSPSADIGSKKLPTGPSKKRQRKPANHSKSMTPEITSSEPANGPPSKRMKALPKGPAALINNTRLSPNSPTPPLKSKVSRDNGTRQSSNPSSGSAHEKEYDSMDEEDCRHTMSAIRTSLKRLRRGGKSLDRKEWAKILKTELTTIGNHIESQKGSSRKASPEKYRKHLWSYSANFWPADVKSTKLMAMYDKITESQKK
Protein translocase subunit SecA (Escherichia coli (strain K12)), sequence (P10408 whole entry): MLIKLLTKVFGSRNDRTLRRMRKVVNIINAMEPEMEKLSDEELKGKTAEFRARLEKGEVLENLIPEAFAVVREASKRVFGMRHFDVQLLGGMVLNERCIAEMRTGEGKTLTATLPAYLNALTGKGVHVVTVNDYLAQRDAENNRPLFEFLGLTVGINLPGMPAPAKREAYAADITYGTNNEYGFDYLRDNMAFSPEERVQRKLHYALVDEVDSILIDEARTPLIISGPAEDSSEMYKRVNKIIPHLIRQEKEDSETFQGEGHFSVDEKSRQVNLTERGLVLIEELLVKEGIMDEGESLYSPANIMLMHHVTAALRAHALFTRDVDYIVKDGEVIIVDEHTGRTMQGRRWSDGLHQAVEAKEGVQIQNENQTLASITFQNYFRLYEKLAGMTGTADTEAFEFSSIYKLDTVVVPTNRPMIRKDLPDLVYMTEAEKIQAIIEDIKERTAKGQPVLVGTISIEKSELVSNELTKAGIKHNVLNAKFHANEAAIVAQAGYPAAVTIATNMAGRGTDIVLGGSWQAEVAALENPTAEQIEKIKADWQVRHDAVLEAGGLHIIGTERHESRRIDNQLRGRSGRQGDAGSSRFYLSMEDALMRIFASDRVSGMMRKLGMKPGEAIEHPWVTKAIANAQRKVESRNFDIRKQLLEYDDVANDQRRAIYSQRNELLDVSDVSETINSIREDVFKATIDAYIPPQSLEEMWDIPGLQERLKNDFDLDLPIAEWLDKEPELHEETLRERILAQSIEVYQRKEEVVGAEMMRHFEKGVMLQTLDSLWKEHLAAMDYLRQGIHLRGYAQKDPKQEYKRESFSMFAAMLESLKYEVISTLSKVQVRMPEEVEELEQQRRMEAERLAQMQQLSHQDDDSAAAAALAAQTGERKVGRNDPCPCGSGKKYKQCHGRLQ
Sialic acid-binding Ig-like lectin 9 (Homo sapiens), sequence (Q9Y336 whole entry): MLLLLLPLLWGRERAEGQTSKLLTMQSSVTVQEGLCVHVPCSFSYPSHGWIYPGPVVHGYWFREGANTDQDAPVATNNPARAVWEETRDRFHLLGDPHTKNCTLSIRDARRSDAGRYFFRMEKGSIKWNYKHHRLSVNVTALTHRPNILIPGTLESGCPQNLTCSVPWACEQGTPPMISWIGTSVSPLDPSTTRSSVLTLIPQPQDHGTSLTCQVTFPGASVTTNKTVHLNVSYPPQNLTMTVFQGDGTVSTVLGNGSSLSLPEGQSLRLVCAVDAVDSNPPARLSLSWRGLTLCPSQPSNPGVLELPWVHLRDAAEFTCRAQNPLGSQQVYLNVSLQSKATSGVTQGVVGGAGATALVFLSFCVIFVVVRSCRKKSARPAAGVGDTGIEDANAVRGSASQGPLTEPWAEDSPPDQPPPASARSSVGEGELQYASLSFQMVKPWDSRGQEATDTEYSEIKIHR

Regarding `COc1ccc(C(=O)N2CCCC(C)C2)cc1F` (stereo not given), the Percent Effect in [1] is -4.09%; in [2], 24.3%; in assay [3], -19.3%; in assay [4] it was -3.4%; in the assay on Trypanosoma cruzi, 2.17%; in [5], -15.6%. Besides, the Percent Effect in assay [6] was 16.2%; in the assay listed under Homo sapiens, 18.6%; in assay [7] it was 4.43%; in [8] it was 18.5%; in assay [9] it was -9.54%.

With `O=S(=O)(c1ccccc1)N1CCC2(CCCN2CC2CCCC2)C1` (stereo not given), the Percent Effect was -2.93% in assay [1]; -21.6% in assay [2]; -3% in [3]; 2.91% in [4]; -0.489% in the assay on Trypanosoma cruzi; 4.78% in [5]. In addition, the Percent Effect in [6] was 13.3%; in the assay listed under Homo sapiens, -13.9%; in assay [7] it was 6.49%; in assay [8] it was 5.13%; in assay [9], 11%.

For `c1cnn(CC2CN(c3ncnc4sccc34)CCO2)c1` (stereo not given), the Percent Effect is -4.4% in [1]; 2.7% in [2]; 2.36% in assay [3]; -2.57% in [4]; 1.37% in the assay on Trypanosoma cruzi; 2.08% in [5]. For the same molecule, the Percent Effect in assay [6] was 17.8%; in the assay filed under Homo sapiens, 52.9%; in assay [7], 12.9%; in assay [8] it was 15.8%; in [9], -4.89%.

For the molecule `Cc1nc(C)n(C2CCCN(C(=O)c3ccc(NC4CC4)nc3)C2)n1` (stereo not given), the Percent Effect in [1] is -2.93%; in [2] it was -5.41%; in assay [3] it was 2.71%; in assay [4], 10.3%; with Trypanosoma cruzi, 2.14%; in assay [5], -4.25%. Further, the Percent Effect in [6] was -3.77%; in the assay listed under Homo sapiens, 8.24%; in assay [7] it was 1.98%; in assay [8], 6.1%; in assay [9], 4.04%.

For `CN(Cc1cccc(F)c1)C(=O)CN1CCCC1CCc1ccccc1` (stereo not given), the Percent Effect is -3.56% in assay [1]; -7.79% in assay [2]; 2.67% in [3]; 4.42% in assay [4]; 3.44% in the assay on Trypanosoma cruzi; -1.38% in assay [5]. Besides, the Percent Effect in [6] was 2%; in the assay listed under Homo sapiens, -5.85%; in assay [7], 1.07%; in assay [8], -3.7%; in assay [9] it was 113%.

Regarding `Cc1nccc([C@@H]2C[C@@H]3CCN(S(C)(=O)=O)C[C@H]3O2)n1`, the Percent Effect in [1] was -4.82%; in [2], 8.11%; in assay [3], -5.02%; in assay [4], 10.6%; in the assay on Trypanosoma cruzi, 7.14%; in assay [5] it was -0.744%. The Percent Effect was 7.64% in assay [6]; 6.16% in the assay listed under Homo sapiens; 8.6% in assay [7]; 13.6% in [8]; -3.19% in assay [9].

As for `CS(=O)(=O)NCc1n[nH]c2c1CCN(C(=O)c1ccsc1)C2`, the Percent Effect in assay [1] was -4.91%; in assay [2], 0%; in assay [3] it was 2.22%; in assay [4], -3.92%; with Trypanosoma cruzi, -3.48%; in assay [5], -59.7%. Besides, the Percent Effect is 10.9% in assay [6]; 5.55% in the assay filed under Homo sapiens; -2.08% in [7]; 0% in [8]; -5% in [9].

Take `CC(CNc1cncc(-n2cccn2)n1)N(C)c1ccccc1` (stereo not given): the Percent Effect in [1] is -0.428%; in [2] it was 0%; in [3], 9.04%; in assay [4] it was 7.11%; with Trypanosoma cruzi it was 0.374%; in assay [5], 0.712%. The Percent Effect in assay [6] was 1.52%; in the assay filed under Homo sapiens it was 51.6%; in assay [7], 0.971%; in assay [8] it was 0%; in assay [9], -6.86%.

Take `O=C(C1=CCCC1)N1CCC[C@]2(C[C@@H](Oc3ncccc3F)CO2)C1`: the Percent Effect in [1] was -0.607%; in [2] it was -5.48%; in assay [3], -7.12%; in assay [4], 6.71%; in the assay on Trypanosoma cruzi it was 3.77%; in assay [5] it was 0.399%. Also, the Percent Effect in assay [6] is 23.2%; in the assay filed under Homo sapiens, 23.5%; in assay [7], 5.21%; in assay [8], 13.6%; in assay [9] it was -3.32%.

Regarding `c1ccc(Cn2cc(CNCC3CCCN3c3cccnn3)cn2)cc1` (stereo not given), the Percent Effect in assay [1] was -3.01%; in assay [2], 7.89%; in [3] it was -1.98%; in assay [4], -4.74%; in the assay on Trypanosoma cruzi it was 1.96%; in assay [5] it was -7.55%. Moreover, the Percent Effect was 15.5% in [6]; 1.15% in the assay listed under Homo sapiens; 15.3% in assay [7]; 28.4% in assay [8]; -4.79% in assay [9].

The values are drawn from ChEMBL document CHEMBL3988442, “University of Dundee, Small-Polar-MMV Screening Library” (2021).
